# Bioassay records as filed in PubChem BioAssay.
# Sampled rows, rich in hits. Any-hit rate of the full collection: about 1.1%.
# KCNH2 3.1 block = qHTS for Inhibitors of KCHN2 3.1: Mutant qHTS; U2OS KCNH2 3.1, thallium flux FluxOr; stronger effect = lower value; actives 0.95% (n = 340,000); activity change, % (tested at about 1.8 µM); Potassium voltage-gated channel subfamily H member 2, brain isoform KCNH2 3.1 (human);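 active = maximum activity change below -70%; inconclusive = maximum activity change from -70% to -50%; inactive = maximum activity change above -50%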;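 also: thallium influx rate constant from kinetic fluorescence after stimulation buffer; % is scaled to controls: 0 for no effect and ±100 for the full control effect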
#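 Steps: virus added to U2OS suspension (4 h, RT, dark); medium with 10% FBS added, cells plated, 37 C overnight; FluxOr/Red40 loading buffer 45 min RT; stimulation buffer, 2 min kinetic read; rate constant normalized.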
# Menin-MLL FL inh = qHTS Assay for Inhibitors Targeting the Menin-MLL Interaction in MLL Related Leukemias: Competition With Fluorescein Labeled MLL-derived Peptide; 290,000 tested, under 10 active; FP activity change, % at 61.4 µM; Fluorescence polarization, fluorescein-MLL peptide displacement from menin; AID 1766, 2009; active = well fitted curve in the direction sought with a large enough effect in the polarisation, not every such curve was filed as active; inconclusive = small, poorly fitted or top-dose-only effect, or effect the other way, or a change in a side signal; inactive = no such curve, though single readings can be large or run the other way; the % refers to the polarisation; also: % of control where 0% means no effect
# hERG WT inh = qHTS for Inhibitors of KCHN2 3.1: Wildtype qHTS; U2OS, BacMam KCNH2, thallium flux FluxOr; stronger effect = lower value; actives 0.37% (n = 340,000); activity change, % at 1.84 µM;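 active = maximum activity change below -70%; inconclusive = maximum activity change between -70% and -50%; inactive = maximum activity change above -50%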; also: % is scaled to controls: 0 for no effect and ±100 for the full control effect
# Target sequence (Q12809 whole entry, looked up): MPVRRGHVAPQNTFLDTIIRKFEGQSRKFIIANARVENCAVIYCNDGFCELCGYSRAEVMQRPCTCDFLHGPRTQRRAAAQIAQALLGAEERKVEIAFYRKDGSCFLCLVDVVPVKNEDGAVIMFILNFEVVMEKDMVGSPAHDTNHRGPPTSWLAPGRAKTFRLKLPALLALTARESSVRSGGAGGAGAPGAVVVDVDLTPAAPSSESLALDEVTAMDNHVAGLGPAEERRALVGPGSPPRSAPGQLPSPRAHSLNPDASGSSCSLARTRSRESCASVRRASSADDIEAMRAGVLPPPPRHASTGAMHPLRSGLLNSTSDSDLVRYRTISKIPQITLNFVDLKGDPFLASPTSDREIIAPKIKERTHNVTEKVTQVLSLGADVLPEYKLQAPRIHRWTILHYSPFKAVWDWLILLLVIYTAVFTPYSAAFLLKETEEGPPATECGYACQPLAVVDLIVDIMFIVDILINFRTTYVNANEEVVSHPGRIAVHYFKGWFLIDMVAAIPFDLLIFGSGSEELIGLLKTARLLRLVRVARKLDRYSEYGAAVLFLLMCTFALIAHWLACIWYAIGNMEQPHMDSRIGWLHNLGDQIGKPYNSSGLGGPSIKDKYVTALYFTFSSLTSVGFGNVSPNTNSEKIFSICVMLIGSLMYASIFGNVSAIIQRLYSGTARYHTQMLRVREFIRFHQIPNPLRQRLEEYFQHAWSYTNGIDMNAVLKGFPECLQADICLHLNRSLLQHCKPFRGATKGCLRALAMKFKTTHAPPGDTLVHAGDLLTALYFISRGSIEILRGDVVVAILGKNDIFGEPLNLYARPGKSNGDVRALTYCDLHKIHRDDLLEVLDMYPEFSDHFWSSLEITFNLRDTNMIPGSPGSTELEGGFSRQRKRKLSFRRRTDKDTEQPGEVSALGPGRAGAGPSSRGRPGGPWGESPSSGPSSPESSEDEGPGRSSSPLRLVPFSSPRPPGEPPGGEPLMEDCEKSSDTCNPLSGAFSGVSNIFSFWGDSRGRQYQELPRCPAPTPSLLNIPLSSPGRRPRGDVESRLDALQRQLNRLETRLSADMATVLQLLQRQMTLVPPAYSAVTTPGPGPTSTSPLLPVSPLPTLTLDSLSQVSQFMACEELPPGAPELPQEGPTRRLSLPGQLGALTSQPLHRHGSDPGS
#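 U2OS cells were transduced with wild-type KCNH2 virus (2.03 x 10^8 / mL) for 4 h at room temperature, then cultured overnight at 37 C. Thallium flux was read with FluxOr dye. Rate constants were normalized to DMSO controls.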
# Menin MLL FP TR = qHTS Assay for Inhibitors Targeting the Menin-MLL Interaction in MLL Related Leukemias: Competition With Texas Red Labeled MLL-derived Mutant Peptide; O00255; Menin + Texas Red MLL mutant peptide, fluorescence polarization; Potency, µM (series often up to 61.6 µM), without a hit: at the top dose FP activity change, negative = inhibition, usual class: inhibitors; actives 0.23% (n = 270,000); active = well fitted inhibition curve with a large enough effect in the polarisation, with a control signal flat, not every such curve was filed as active; inconclusive = small, poorly fitted or top-dose-only effect, or effect the other way, or a change in a side signal; inactive = no such curve, though single readings can be large or run the other way; the % refers to the polarisation; also: potency is read from the fitted curve at half-maximal effect; % of control where 0% means no effect
# CXXC DNA block = qHTS Fluorescence Polarization Assay for Inhibitors of MLL CXXC domain - DNA interaction; Histone-lysine N-methyltransferase 2A (Homo sapiens), Q03164; AID 2662, 2010; Potency, µM (top dose mostly 115 µM), inactives show at the top dose activity change, negative = inhibition, most hits filed as inhibitors; MLL-CXXC / FITC-HOXA9 DNA fluorescence polarization; actives 0.037% (n = 290,000); active = well fitted inhibition curve with a large enough effect in the polarisation, with a control signal flat, not every such curve was filed as active; inconclusive = small, poorly fitted or top-dose-only effect, or effect the other way, or a change in a side signal; inactive = no such curve, though single readings can be large or run the other way; the % refers to the polarisation; also: potency is read from the fitted curve at half-maximal effect
#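 Steps: dispense CXXC domain solution (7 uM) → pin compounds or unlabeled HOX-A9 DNA control → 5 min ambient → add FLSN-HOX-A9 solution (50 nM) → spin → 30 min ambient → fluorescence polarization. Tris pH 7.5/NaCl/DTT/BSA buffer.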
# * = called active by the depositor; ? = inconclusive; . = not tested or not shown; [ ] = dose if it differs, or a comment.
SMILES,KCNH2 3.1 block,Menin-MLL FL inh,hERG WT inh,Menin MLL FP TR,CXXC DNA block
CN(C)C(CNC(C(=O)Nc1ccc([N+](=O)[O-])cc1Br)c1ccccc1)c1ccccc1 (stereo not drawn),-85*,-4,-24,?,-5%
COc1ccc(NCc2ccc(OC)c(Cn3ccnc3)c2)c(OC)c1,6,4,22,13µM*,11%
O=C(Nc1ccc(Oc2c(F)c(F)c(F)c(F)c2F)cc1)OC1CCN2Cc3ccccc3N=C12 (stereo not drawn),-100*,3,-83*,?,22%
C[C@@H]1CC[C@H]2C(=O)O[C@H](CN=[N+]=[N-])CN2[C@@H]1c1ccc(Br)cc1,.,-1[11.7 µM],.,12%[11.7 µM],.
CCOc1ccc(/C=N/NC(=O)c2nnn(-c3nonc3N)c2CN(C)C2CCCCC2)cc1,-26,2,-102*,?,-4%
COC(=O)[C@@H]1CC[C@H](C)[C@@H](c2ccc(C)cc2)N1C(=O)c1ccc(/C=N\OC[C@@H]2O[C@H](c3ccccc3)C=C[C@@H]2Oc2ccc(OC)cc2)cc1,.,5[11.7 µM],.,-4%[11.7 µM],.
CCCNC(=O)c1ccc(N2CCC3(CC2)CC(c2cccc(Br)c2)=NO3)c([N+](=O)[O-])c1,-80*,-3,-129*,20%,11%
O=C(O)[C@@]1(CCCCCCOc2ccc(Cl)cc2)CO1,.,3,.,7%,.
Cn1nnc(NC(=O)c2ccc(Br)o2)n1,-77*,.,-19,.,0%
COc1ccc(-c2[nH]ncc2CN2CCN(c3ccc(F)cc3)CC2)cc1,-41,5,-6,.,0%
CC(=O)O[C@H]1[C@H](C)OC=C[C@@H]1OC(C)=O,5,-1,2,2%,1%
OCC[C@@H]1C[C@@H](O)[C@H](O)[C@@]2(CCc3ccccc3O2)O1,5,0,-169*,16%,3%
CCn1c(CN2CCN(Cc3ccc(C)cc3)C(CCO)C2)nc2ccccc21 (stereo not drawn),-98*,-3,-25,?,14%
CCCC/C=C/[C@H](c1ccccc1)[C@H](CO)Cc1ccccc1,.,-1,.,-24%,.
OC(COc1ccc(-c2ccccc2)cc1)CN1CCCCC1 (stereo not drawn),-73*,.,14,.,.
COc1ccc(C2=Nc3ccc(C)cc3C(c3ccccc3)N2CC(=O)NN)cc1 (stereo not drawn),-190*,0,-16,?,6%
O=c1[nH]cc(CN2CCOCC2)c(=O)[nH]1,-82*,.,-2,.,.
Cc1cc(N2CCN(C)CC2)nc2ccc(NC(=S)N3CCN(c4ccccn4)CC3)cc12,6,-2,1,-11%,4%
Cc1ccccc1-c1nc(CS(=O)(=O)CC(=O)NCCN2CCOCC2)c(C)o1,-10,2,-9,2%,-7%
O=C(COC(=O)c1ccc(Cl)nc1)c1ccc2c(c1)OCCO2,13,-1,-107*,-9%,6%
Cc1nc(N2CCN(Cc3ccc4c(c3)OCO4)CC2)c2cc(-c3ccccc3)sc2n1,-21,1,13,-12%,1%
CC(NC(=O)COC(=O)c1cc(S(=O)(=O)N2CCOCC2)ccc1F)c1ccccc1 (stereo not drawn),22,.,-2,.,.
O=C(CCCC(=O)N(c1ccc2c(c1)OCCO2)C(C(=O)NC1CCCCC1)c1ccc(F)cc1)Nc1ccccn1 (stereo not drawn),-76*,4,-4,?,4%
CCc1nnc(NS(=O)(=O)c2ccc(NC(=O)c3ccc(C#N)cc3)cc2)s1,24,0,2,29%,-4%
CCN(CC)CCCN(C(=O)c1ccc(Br)cc1)c1nc(-c2ccc(OC)cc2)cs1,-109*,-7,-135*,?,?
SMILES,KCNH2 3.1 block,Menin-MLL FL inh,hERG WT inh,Menin MLL FP TR,CXXC DNA block
Cc1cc(N2CCOCC2)nc2ccc(NC(=S)NCCC(C)C)cc12,-88*,-5,9,-13%,5%
Clc1nc2ccccc2cc1-c1nnn(-c2ccccc2Br)n1,-13,.,-73*,.,.
Cc1ccc(N(C)S(=O)(=O)c2ccc(C)cc2)cc1,-1,3,-10,8%,-1%
CCCCOc1ccc(C(=O)NCC(=O)N2CC(C)CC(C)C2)cc1 (stereo not drawn),-4,.,-3,.,.
O=C(Nc1nc2ccccc2s1)c1cc(-c2ccco2)nc2ccccc12,2,6,1,-2%,24%
COc1cccc([C@@H]2Oc3ccc(Br)cc3C(=O)[C@H]2OC(=O)Nc2ccc(C)c(Br)c2)c1,.,6,.,-7%,.
CC(C)CCN1CCN(Cc2nc3ccccc3s2)CC1CCO (stereo not drawn),0,3,4,-25%,-7%
COc1ccc(N2CCN(C(=O)c3cc(=O)c4cc(C)ccc4o3)CC2)cc1,-19,3,31,?,-4%
CC(=O)c1ccc(NC(=O)Oc2ccccc2)cc1,11,0,5,0%,27%
OCCC1CN(Cc2ccc(F)cc2)CCN1CCCc1ccccc1 (stereo not drawn),?,-10,40,-29%,-15%
Cc1ccc(NC(=O)C2CCCN(C(=O)c3ccc(Cl)cc3)C2)cc1C (stereo not drawn),-122*,-8,-6,-10%,-1%
O=c1c(-c2ccc(Cl)cc2)nc2cnc(N3CCNCC3)nc2n1Cc1cccs1,.,-3,.,39%,.
COc1ccc(CNc2nc(-c3ccccc3OC)nc3ccccc23)c(OC)c1,.,-4,.,-3%,.
O=c1c(CCc2ccccc2)nc2cnc(N3CCOCC3)nc2n1Cc1ccc(F)cc1,.,11,.,3%,.
O=C(CNC(=O)C1COc2ccccc2O1)Nc1ccc(F)c(F)c1 (stereo not drawn),-2,.,-1,.,.
CC1CCCC(C)N1CCCNC(=O)c1ccc2nc(N3CCCCC3)sc2c1 (stereo not drawn),-13,-2,-158*,-14%,8%
CCN1CCN(c2ccc(S(=O)(=O)N3CCCCC3)cc2NC(=O)/C=C/c2ccc(OC(F)F)cc2)CC1,-80*,.,-90*,.,.
